Many of the other results were omitted from the sample, so hits are more common in it than they were.
PNC assembly inh: blocks assembly of the perinucleolar compartment | activity change (PNC), negative = inhibition, % at 10 µM | AID 2417 | PC3M PTB-GFP, PNC prevalence imaging, 16 h; hits give low values | actives 3.1% (n = 140,000);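 active = readout at or below -70, meaning at least 70% loss of cells showing the perinucleolar compartment, a nuclear body marking cancer cells; inconclusive = readout between -30 and a set limit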;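 also: plate controls were DMSO wells for no effect and camptothecin positive control wells for full effect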
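PC3M cells stably expressing PTB-GFP, 750–1000 cells/well, treated 16 h at 37 °C with compound (23 nl of library stock), in duplicate. After paraformaldehyde fixation and Hoechst stain, imaged at 20x; PNC prevalence scored by image analysis.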
HTT ATP protect: cytoprotection in Huntington HTT-Q103 PC12 cell model | PC12 HTT-Q103 induced, cytoprotection, ATP luminescence, 40 h | Potency, µM (series often up to 56.4 µM), for the others: cytoprotection (ATP increase), actives largely listed as activators | actives 0.14% (n = 230,000); also: potency is read from the fitted curve at half-maximal effect; % of control where 0% means no effect; nearly all actives have a fitted effect of over 45% in size
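PC12 cells stably carrying ecdysone-inducible Htt exon 1 (Q103)–GFP were induced with 100 nM tebufenozide (final) alongside library compounds in a dose series. Cytoprotection was scored as retained ATP by ATPlite luminescence.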
HTT aggregate: reduces HttQ103-GFP aggregates in PC12 cells; PC12 HttQ103-GFP aggregates, Acumen cytometry, 40 h; Potency, µM (doses to about 46.1 µM), for inactives: at the highest dose activity change, negative = inhibition, hits mostly inhibitors; actives 1.1% (n = 220,000); AID 1688; also: potency is read from the fitted curve at half-maximal effect; % is scaled to controls: 0 for no effect and ±100 for the full control effect; nearly all actives have a fitted effect of over 60% in size
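Multiplexed with ATP-based cell death, this channel scores GFP aggregates in PC12 cells expressing inducible HTTex1-Q103-GFP. Induction used 100 nM tebufenozide; compounds were tested in concentration series.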
Starred values were filed as active, the others as inactive; ? = inconclusive; . = no result given; [ ] = dose if it differs, or a comment. Unless noted, calls follow the shape of the dose curve; as a rule, active = well fitted curve in the direction sought with a large enough effect; inconclusive = small, poorly fitted or top-dose-only effect, or another doubt; inactive = no such curve, though single readings can be large; an effect the other way counts as inactive or inconclusive.

SMILES | PNC assembly inh | HTT ATP protect | HTT aggregate
CCOC(=O)C(NC(C)=O)C(=O)Nc1ccc(C(C)(C)C)cc1 (centres undefined) | . | -11% | 5%[9.22 µM]
COc1cc(NC(=O)c2cc3nc(C)cc(C)n3n2)c(OC)cc1Cl | ? | 14µM* | .
CCc1c(C)nc2ccc(Br)cc2c1SCCC#N | -21 | 31%[10 µM] | 7.9µM*
Cc1nc2ccccc2n1/C(=N/S(=O)(=O)c1ccc(Br)cc1)c1ccccc1 | -100* | 5%[10 µM] | 6%
CC1CC(=O)Nc2ccc([N+](=O)[O-])cc2N1C (centres undefined) | -13 | 15%[10 µM] | -1%
CC(=O)Nc1cccc(NC(=O)CSc2nc3ccccc3o2)c1 | 32 | . | -9%
O=C(NCCn1ccc2ccccc21)c1ccc(S(=O)(=O)N2CCCCC2)cc1 | -81* | 3% | ?
COCCNc1nc(-c2ccccc2C)nc2ccccc12 | . | 5% | .
Cc1cccn2c(=O)c3cc(C(=O)NCCCN4CCOCC4)n(C)c3nc12 | -95* | 7%[10 µM] | 3%
CN(C)CCCN(C(=O)/C=C/c1cccs1)c1nc2ccc(F)cc2s1 | . | 9% | ?
COCCn1c(SCC(=O)N2CCCCC2)nc2cccnc21 | -83* | -19%[10 µM] | -2%
O=C(NC(c1ccc(Cl)cc1)c1cc(Cl)c2cccnc2c1O)c1cccnc1 (centres undefined) | 4 | -71%[10 µM] | 8.9µM*
Cn1c(SCC(=O)NCc2cccs2)nnc1-c1ccc(S(=O)(=O)N2CCCC2)cc1 | -19 | 5% | ?
CCN(CC)c1ccc2cc(C(N)=O)c(=N)oc2c1 | . | -21%[1.9 µM] | 2%[9.22 µM]
O=C1NNC(c2ccccc2)=N/C1=C\c1ccccc1Cl | . | 35%[10 µM] | 12%[9.22 µM]
CC(C)(C)NC(=O)N1CCCN(c2ccc(C(F)(F)F)cn2)CC1 | . | -2%[10 µM] | 15%[9.22 µM]
CCNc1nc(NCC)nc(N/N=C/c2ccc([N+](=O)[O-])o2)n1 | -2 | -15% | -12%
CCOC(=O)NCC(C)(C)CNC(=O)OCC | -117* | -5% | -17%
CCc1cc2c(C)ccc(C)c2nc1SCC(=O)Nc1c(C)[nH]c(=O)[nH]c1=O | 0 | 26%[10 µM] | 15%
CCOc1ccc(NC(=O)c2sc(N3CCOCC3)nc2-c2ccccc2)cc1 | 13 | 32%[10 µM] | -6%
Cc1cc(N2CCN(S(=O)(=O)Cc3ccccc3)CC2)n2ncnc2n1 | -99* | -10%[10 µM] | 18%
N#Cc1c(-c2ccc(F)cc2)cc(-c2cccnc2)nc1N | -89* | 13%[10 µM] | 0%
Cc1ccc(S(=O)(=O)N(C)C)cc1NC(=O)COC(=O)Cc1ccc(Br)cc1 | . | -37% | -3%
CCCc1c(C)nc2ccccc2c1SCCC#N | ? | -41%[10 µM] | 3.2µM*
Cc1nn(Cc2cccc(C(=O)NC34CC5CC(CC(C5)C3)C4)c2)c(C)c1Br | 42 | 13%[10 µM] | 20µM*
SMILES | PNC assembly inh | HTT ATP protect | HTT aggregate
CC(=O)N/N=C(\C)CC(=O)Nc1cccc(C(F)(F)F)c1 | . | -25% | -12%
COC(=O)C1=C(C(=O)OC)[C@@H]2N(C)c3ccc(OC)cc3[C@@]23C[C@@H](C(=O)OC)N(C(=O)CC(C)C)C3=N1 | . | 17%[10 µM] | .
CCC(C)[C@H](N)c1cn([C@@H](CCCCN)C(=O)N2CCNCC2)nn1 (some centres undefined) | . | 11%[10 µM] | -4%[9.22 µM]
CCOCCn1c(=NC(=O)c2cc3ccccc3oc2=O)sc2cc(S(N)(=O)=O)ccc21 | 121 | 21%[10 µM] | -13%
CS(=O)(=O)N(Cc1ccco1)CC(O)Cn1cc(C=O)c2ccccc21 (centres undefined) | -88* | 12% | 1%[9.22 µM]
Cc1cc(C)c(NC(=O)COc2nc3ccccc3nc2C)c(C)c1 | -2 | 18%[1.9 µM] | 8%
CCCNC(=O)C(Cc1ccccc1)NS(=O)(=O)c1ccc2c(c1)c(=O)n(C)c(=O)n2C (centres undefined) | 19 | -29% | 15%
Cc1ccc(NC(=O)c2ccccc2NS(=O)(=O)c2ccc(F)cc2)cc1S(=O)(=O)N1CCCCC1 | ? | -37%[10 µM] | 2.5µM*
CC(=O)Nc1ccc(S(=O)(=O)N2CCN(C)CC2)cc1 | 19 | -1% | -8%
O=C1CN(C(=O)COC(=O)c2cccnc2Cl)c2ccccc2N1 | . | ? | -8%
Clc1ccc(Cl)c(OCCCCNCc2ccccc2)c1 | 23 | . | 25%
CCn1c(-c2ccccc2O)n[nH]c1=S | -115* | -10% | -4%
COc1ccc(CCNC(=O)Cc2ccc([N+](=O)[O-])cc2)cc1OC | . | -2%[10 µM] | 15%[9.22 µM]
CC(=O)C1=C(O)CC(c2ccccc2)CC1=NCCc1c(C)[nH]c2ccccc12 (centres undefined) | 26 | . | -7%
O=C(NCCCN1CCOCC1)c1ccc(-c2ccc(Cl)cc2)o1 | . | -19%[10 µM] | -5%[9.22 µM]
Cc1cc(C(=O)N2CCN(C(c3ccccc3)c3ccccc3)CC2)no1 | 8 | -4%[10 µM] | -2%
O=C1NCC(CN(c2ccccc2)c2ccccc2)O1 (centres undefined) | ? | -12% | -6%
NC(=O)CN1CCOCCOCCN(CC(N)=O)CCOCCOCC1 | -106* | 9%[10 µM] | -3%
CC(NC(=O)Cn1cnc([N+](=O)[O-])n1)c1ccccc1 (centres undefined) | 22 | 34% | 7%
COc1ccc(/C=C/C(=O)NC(C)CCc2ccccc2)cc1 (centres undefined) | 13 | 21%[0.074 µM] | 18%
O=C(NCc1ccco1)c1c2c(nc3ccccc13)CCC2 | 0 | -5% | 3%
COC(=O)C1CCN(c2nc3ccccc3nc2C(C#N)C(=O)NCCc2ccccc2)CC1 (centres undefined) | 9 | -56% | 0%
C#C[C@@]1(O)CC[C@H]2[C@H]3CCC4=Cc5oncc5C[C@]4(C)[C@@H]3CC[C@@]21C | . | 20%[1.9 µM] | .
CCNc1ncc2nc(-c3ccc(OC)cc3)c(=O)n(Cc3ccc(F)cc3)c2n1 | . | 23% | .
CCO/C=C/C(O)(CNC(=O)c1ccc(C(C)(C)C)cc1)C(F)(F)F (centres undefined) | -11 | -52%[10 µM] | 9%
SMILES | PNC assembly inh | HTT ATP protect | HTT aggregate
Cc1cc(C)cc(NC(=O)c2ccc([N+](=O)[O-])o2)c1 | . | -5%[10 µM] | 14%[9.22 µM]
CCc1cc(=O)oc2cc(C)cc(OCC(=O)C(C)(C)C)c12 | . | -53% | 2%
CCCN(CCC)CCNC(=O)CCC(=O)Nc1ccc2nc(N3CCN(C)CC3)cc(C)c2c1 | . | ? | -14%
CC(C)Nc1nc(-c2ccccn2)nc(-c2ccccc2)c1C#N | . | -20% | 3.5µM*
O=C(COc1ccccc1-c1ccccc1)N/N=C/c1ccc2ccccc2c1 | -116* | -71%[10 µM] | 8%
O=C(Cn1c(CC(=O)N2CCCC2)nc2ccccc21)NCc1ccccc1 | 13 | -21%[10 µM] | -9%

Source: PubChem BioAssay (National Center for Advancing Translational Sciences (NCATS))
